A selection: hits, their analogues and other compounds. The true share with any hit is near 3.9%.
Mtb FBA inh: Mtb FBA enzyme inhibitors, primary screen, biochemical, fluorescence, strain H37Rv; Fructose-bisphosphate aldolase (Mycobacterium tuberculosis (strain ATCC 25618 / H37Rv)), …; purified M. tuberculosis FBA, fluorescence read-out; inhibition, % at 1 µM; hit rate 2.3% among 360,000; AID 588726, 2011
Target sequence (P9WQA3 whole entry, looked up): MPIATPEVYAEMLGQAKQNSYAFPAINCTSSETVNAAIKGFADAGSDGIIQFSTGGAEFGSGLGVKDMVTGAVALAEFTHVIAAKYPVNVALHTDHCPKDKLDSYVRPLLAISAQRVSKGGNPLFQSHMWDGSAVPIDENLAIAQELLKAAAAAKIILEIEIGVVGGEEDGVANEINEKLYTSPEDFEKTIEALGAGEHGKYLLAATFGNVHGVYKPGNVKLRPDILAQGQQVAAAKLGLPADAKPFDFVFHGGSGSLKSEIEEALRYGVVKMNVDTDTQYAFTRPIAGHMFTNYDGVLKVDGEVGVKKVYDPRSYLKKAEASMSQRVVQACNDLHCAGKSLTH
Vc quorum ag: inducers of Vibrio cholerae quorum light production without autoinducers, primary screen, BH1578 luxS cqsA deficient, single point; activation, % at 18.7 µM; hit rate 0.16% among 350,000; V. cholerae BH1578 lux reporter, luminescence, 6 h; in the data active means activation mostly above about 9.7%, no sharp cut-off
SARS 3CLpro inh: SARS-CoV 3CLpro protease inhibitors, primary screen, biochemical, quenched FRET; Replicase polyprotein 1ab (Severe acute respiratory syndrome coronavirus), P0C6X7; recombinant SARS-CoV 3CLpro, quenched FRET peptide cleavage; inhibition, % at 6 µM; hit rate 0.14% among 290,000; AID 1706, 2009; in the data active means inhibition above about 12%
GDH-TPI counter-1: GDH-TPI coupling enzyme inhibitors, primary screen, artefact control for M. tuberculosis FBA inhibitor project, biochemical, absorbance, full deck; inhibition, % at 4.8 µM; AID 588335, 2011; hit rate 1.2% among 360,000; GDH-TPI coupled enzyme counterscreen, NADH absorbance; in the data active means inhibition above about 30%
PrPC TRFRET: inhibitors of human cell surface prion protein PrPC, primary screen, cell-based, TR-FRET; inhibition, % at 13.8 µM; hit rate 0.43% among 370,000; Major prion protein (Homo sapiens), P04156; TR-FRET read-out; in the data active means inhibition above about 24%
Mtb FBA confirm: M. tuberculosis aldolase blockers, biochemical, fluorescence, strain H37Rv, confirmation; shares compounds with Mtb FBA inh; purified M. tuberculosis FBA, fluorescence read-out; inhibition, % at 1 µM; hit rate 78% among 5,600
GDH-TPI counter-2: GDH-TPI coupling enzyme inhibitors, artefact control for M. tuberculosis FBA inhibitor project, biochemical, fluorescence, high throughput; GDH-TPI coupled enzyme counterscreen; inhibition, % at 1 µM; shares compounds with Mtb FBA inh; AID 652141, 2013; hit rate 81% among 5,600; in the data active means inhibition above about 10%
Of the large screens only hits and unclear results are named; the others gave an inactive call (follow-up assays come after a bar, where shown). Unless noted, no stated cut-off is given here; in the data, active means inhibition above about 27%; inactive means the rest.

CCC(C)(C)C1CCC2(CC1)NC(=O)N(CC(=O)NCCc1ccc(OC)c(OC)c1)C2=O (centres undefined)	none (no result: SARS 3CLpro inh)
CCOCCCNC(=O)c1cc2c(=O)n3cccc(C)c3nc2s1	none
CCCCOc1cccc2c(=O)n(CC(=O)Nc3ccc4c(c3)OCCO4)ccc12	none (no result: SARS 3CLpro inh)
COc1ccc2oc(C(=O)NCCN3CCOCC3)c(C)c2c1OC	Mtb FBA inh 102 | Mtb FBA confirm active | GDH-TPI counter-2 186
CN(C)c1cc2c3ccccc3n(C)c2cc1N	Mtb FBA inh 71.2 (no result: SARS 3CLpro inh) | Mtb FBA confirm 147.3 | GDH-TPI counter-2 134.2
CCc1cc(=O)oc2cc(OCC=C(C)C)ccc12	Mtb FBA inh 36 | Mtb FBA confirm 35 | GDH-TPI counter-2 30
O=C1N(CCCl)c2ccc(Br)cc2C12OCCO2	none
O=C(NC1CCCC1)c1cc(-c2cccc(Cl)c2)on1	none
COc1ccc(C2Nc3ccccc3C(=O)N2C2CCCCC2)cc1 (centres undefined)	Mtb FBA inh 85 | Mtb FBA confirm inactive | GDH-TPI counter-2 inactive
COc1cc(/C=N/NC(=O)c2cccc([N+](=O)[O-])c2)ccc1O	none
CCC(C)[C@H](NC(=O)OC(C)(C)C)C(=O)N/N=C/c1ccc2cc(OC)ccc2n1 (some centres undefined)	Mtb FBA inh 33.0 | Mtb FBA confirm active | GDH-TPI counter-2 180.5
N#Cc1c(NCCN)nc(-c2ccccc2)c2c1CCCC2	none
CNC(=O)c1ccc(-c2ccc(F)cc2)s1	Mtb FBA inh 41 | Mtb FBA confirm 115 | GDH-TPI counter-2 95
FC(F)(F)c1ccnc(Sc2n[nH]c(C(F)(F)F)n2)c1	none
O=C(Cc1coc2cc(O)ccc12)NNC(=O)c1ccc(Br)s1	none (no result: SARS 3CLpro inh)
O=C(NNC(=O)c1ccccc1[N+](=O)[O-])c1csc(N2CCOCC2)n1	none (no result: SARS 3CLpro inh)
COC(=O)C[C@H]1CC[C@@H]2[C@@H](COc3ccc(NC(=O)Nc4cccc(C)c4)cc3C(=O)N2C)O1	none (no result: Mtb FBA inh, Vc quorum ag, SARS 3CLpro inh, GDH-TPI counter-1)
COc1cc(CC(=O)N2C[C@H]3C[C@@H](C2)c2cccc(=O)n2C3)cc(OC)c1OC	none (no result: SARS 3CLpro inh)
CCN(CC)c1ccc2c(C)c(CN3CCOCC3)c(=O)oc2c1	Mtb FBA inh 88.0 (no result: PrPC TRFRET) | Mtb FBA confirm inactive | GDH-TPI counter-2 inactive
Cc1cc(=O)oc2c(C)c(OCC(=O)NC3CC(C)(C)NC(C)(C)C3)ccc12	none
CCN1CC2(COC(=O)c3ccccc3N)CCC(OC)C34C5CC6C(OC)CC(O)(C5C6OC)C(O)(C(OC)C23)C14 (centres undefined)	Mtb FBA inh 36 (no result: PrPC TRFRET) | Mtb FBA confirm inactive | GDH-TPI counter-2 inactive
O=c1[nH]c2ccccc2c2ccc(Cl)cc12	none (no result: SARS 3CLpro inh)
COc1ccc(OC)c(/C=C/C(=O)N2CCN(S(=O)(=O)c3ccc(C)cc3C)CC2)c1	Mtb FBA inh 29.4 (no result: SARS 3CLpro inh) | Mtb FBA confirm inactive | GDH-TPI counter-2 inactive
O=C(NCc1ccccc1Cl)C1=CC=CN2CCS(=O)(=O)N=C12	Mtb FBA inh 35.8 (no result: SARS 3CLpro inh) | Mtb FBA confirm active | GDH-TPI counter-2 active
CC1(C)CC(=O)c2sc(NS(=O)(=O)c3ccccc3)nc2C1	none
COc1ccc(OC)c(NCc2nnc(-c3ccccc3)o2)c1	none
CCn1nc2cc(C(=O)NCCc3cccs3)ccc2c1OC	Mtb FBA inh 41 | Mtb FBA confirm active | GDH-TPI counter-2 196
CC(C)c1cc(NCCCN2CCOCC2)n2c(nc3ccccc32)c1C#N	Mtb FBA inh 51 | Mtb FBA confirm 169 | GDH-TPI counter-2 129
Cc1cc(C)n2cc(CSc3ncccc3C(=O)O)nc2n1	Mtb FBA inh 81.6 (no result: Vc quorum ag) | Mtb FBA confirm 199.3 | GDH-TPI counter-2 179.4
N#Cc1ccc(-c2ccc(OCC3CNC(=O)O3)cc2)cc1 (centres undefined)	Mtb FBA inh 43.8 | Mtb FBA confirm active | GDH-TPI counter-2 active
CCCOc1ccccc1OCC(=O)Nc1cc(Cl)ccc1-n1cncn1	none (no result: SARS 3CLpro inh)
CCc1ccc(Nc2n[n+](-c3ccccc3)c(-c3ccc(N(CC)CC)cc3)s2)cc1	Mtb FBA inh 51 | Mtb FBA confirm 36 | GDH-TPI counter-2 35

Screening data from PubChem BioAssay.
